MPTP inh = mitochondrial permeability transition pore inhibitors, primary screen, biochemical, isolated mouse mitochondria, absorbance. AID 602449, 2012. inhibition, % at 10 µM. Ca2+ swelling absorbance, 30 min. 360,000 compounds, 1.4% hits;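 active = inhibition of 50% or more, scaled per plate between neutral and stimulator controls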
H9c2 TAG inh = inhibitors of triacylglycerol accumulation, primary screen, cell-based, uHTS, fluorescence, H9c2 | H9c2 cells, Nile Red lipid (TAG) fluorescence; cells loaded with 200 µM oleic acid | inhibition, % at 12.5 µM | 230,000 compounds, 0.66% hits | AID 651582, 2012;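 active = pattern-corrected inhibition of lipid staining of at least 50% with the nuclear-stain viability signal not falling by more than 50%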
NadD block = inhibitors of S. aureus NadD, primary screen, biochemical, colorimetric, uHTS; 360,000 compounds, 0.78% hits; purified NadD enzyme, colorimetric absorbance read-out; inhibition, % at 20 µM; AID 602399, 2012; in the data active = inhibition above about 26%
aDG glyco act = activators of alpha-DG glycosylation, primary screen, uHTS, Pro5-aDG cells, AlphaScreen | alpha-DG glycosylation AlphaScreen (IIH6); 0% Pro5, 100% B10-LARGE cell signal | activation, % at 10 µM | 360,000 compounds, 0.22% hits | AID 624168, 2012;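 active = activation of at least 8% versus controls, or a plate z-score of at least 8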;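 note: Pro5 are CHO cells carrying HIG-tagged alpha-DG that lacks glycosylation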
Rh123 counter = fluorescence retest of MPTP screen hits in isolated mitochondria, single concentration | inhibition, % at 10 µM | membrane potential, Rhodamine 123 fluorescence | AID 624504, 2012 | shares compounds with MPTP inh | 5,000 compounds, 78% hits; in the data active = inhibition above about 22%
MPTP swell DR = mitochondrial permeability transition pore inhibitors, dose response, biochemical, absorbance, uHTS hits; IC50, µM; shares compounds with MPTP inh; isolated mitochondria swelling; 780 compounds, 58% hits; in the data active = IC50 below about 20 µM
MPTP counter DR = fluorescent counter-screen in isolated mitochondria, dose response, counter-screen for MPTP inhibitor project, biochemical, fluorescence, uHTS hits. shares compounds with MPTP inh. isolated mitochondria counterscreen, fluorescence read-out. IC50, µM. 780 compounds, 49% hits; in the data active = IC50 below about 80 µM
A number is an active result. Most compounds without a hit are left out; they make up all but 2.7% or so of the library.

CCn1c2ccccc2c2cc(CNCc3ccc(OC)cc3OC)ccc21 was read as MPTP inh 73.2, H9c2 TAG inh inactive, NadD block inactive, aDG glyco act inactive and Rh123 counter 37.1.
Screening CCOC(=O)c1c(/N=C/c2cc(C)ccc2O)sc2c1CCN(C)C2 returned MPTP inh 85.1, NadD block inactive, aDG glyco act inactive, Rh123 counter inactive, MPTP swell DR inactive and MPTP counter DR 76.
Screening CNc1nc2cc([N+](=O)[O-])c([N+](=O)[O-])cc2nc1NC returned MPTP inh 105.0, NadD block inactive, aDG glyco act inactive and Rh123 counter 94.4.
`CCN1CCN(C(=O)C2CCC(=O)N(CCCN3CCCC3=O)C2)CC1` (configuration not stated) gave MPTP inh inactive, NadD block inactive and aDG glyco act inactive.
COc1ccccc1NS(=O)(=O)c1ccc(-c2cnc(C3CC3)o2)cc1 was read as MPTP inh inactive, NadD block inactive and aDG glyco act inactive.
`Cc1nn(-c2ccccc2)c(Cl)c1/C=N/NC(=O)c1ccccc1NS(=O)(=O)c1cccs1` gave MPTP inh 88, H9c2 TAG inh inactive, NadD block inactive, aDG glyco act inactive and Rh123 counter 66.
Cc1ccc(NC(=O)CSc2ccccc2NC(=O)c2ccccc2)cc1Cl was read as MPTP inh 92, NadD block inactive, aDG glyco act inactive and Rh123 counter 65.
O=C(Nc1ccncc1)Nc1cccc(Cl)c1 was read as MPTP inh 57.3, H9c2 TAG inh inactive, NadD block inactive, aDG glyco act inactive and Rh123 counter 95.3.
For O=C(CN1C(=O)c2cccc3cccc1c23)NC1CCCC1 the results were MPTP inh inactive, NadD block inactive and aDG glyco act inactive.
For CCCCC[C@@H](O)c1cc2ccccc2c(=O)o1 the results were MPTP inh inactive, H9c2 TAG inh inactive, NadD block inactive and aDG glyco act inactive.
Cc1cc(C)c(S(=O)(=O)NCC(c2ccco2)N2CCc3ccccc3C2)c(C)c1 (configuration not stated) was read as MPTP inh inactive, H9c2 TAG inh inactive, NadD block inactive and aDG glyco act inactive.
COc1ccc(NS(=O)(=O)c2ccc(N3CCCC3)c(NC(=S)Nc3ccc(SC(F)F)cc3)c2)cc1 was read as MPTP inh 64, NadD block inactive, aDG glyco act inactive and Rh123 counter 81.
Screening N#Cc1ccccc1C[C@H](N)C(=O)NC[C@H]1O[C@@H](n2ccc(N)nc2=O)[C@H](O)[C@@H]1O returned MPTP inh inactive, H9c2 TAG inh inactive, NadD block inactive and aDG glyco act inactive.
Screening Cc1ccc(O)c(NC(=O)C2CCCN2C(=O)OCc2ccccc2)c1 (configuration not stated) returned MPTP inh inactive, NadD block inactive and aDG glyco act inactive.
NNC(=S)Nc1ccc(S(=O)(=O)N2CCOCC2)cc1 was read as MPTP inh inactive, H9c2 TAG inh inactive, NadD block inactive and aDG glyco act inactive.
CCN(CC)c1ccc(N=Cc2ccc(N(CC)CC)cc2O)cc1 was read as MPTP inh 77, NadD block inactive, aDG glyco act inactive and Rh123 counter inactive.
Screening CCSc1nc2ccccc2c(=O)n1-c1c(C)n(C)n(-c2ccccc2)c1=O returned MPTP inh inactive, H9c2 TAG inh inactive, NadD block inactive and aDG glyco act inactive.
Screening CN(C)Cc1cc(C(F)(F)F)ccc1C(O)(c1ccccc1)c1ccccc1 returned MPTP inh inactive, H9c2 TAG inh inactive, NadD block inactive and aDG glyco act inactive.
O=C(Nc1ccc(Cl)cc1)Nc1nnc(CSCc2ccc(Cl)cc2)s1 was read as MPTP inh 83.9, NadD block inactive, aDG glyco act inactive and Rh123 counter 50.4.
For Cc1c(C(=O)NC(Cc2ccccc2)c2nc3ccccc3[nH]2)cccc1[N+](=O)[O-] (configuration not stated) the results were MPTP inh inactive, H9c2 TAG inh inactive, NadD block inactive and aDG glyco act inactive.
`CCc1ccc(-n2c(SCC(=O)c3ccc4c(c3)NC(=O)CO4)nc3ccccc3c2=O)cc1` gave MPTP inh inactive, H9c2 TAG inh inactive, NadD block inactive and aDG glyco act inactive.
`CC1(c2nnnn2-c2ccc3c(c2)OCCO3)CCC(=O)N1Cc1cccnc1` (configuration not stated) gave MPTP inh inactive, NadD block inactive and aDG glyco act inactive.
`Cc1nnsc1C(=O)N/N=C/c1ccc2ccccc2c1O` gave MPTP inh 56.2, H9c2 TAG inh inactive, NadD block inactive, aDG glyco act inactive and Rh123 counter 55.8.
`CCOC(=O)c1ccc(NC(=O)Nc2ccc3c4c(cccc24)C(=O)N3CC)cc1` gave MPTP inh 95, NadD block inactive, aDG glyco act inactive and Rh123 counter 33.
Screening Clc1ccc(/C(Cc2nc3ccccc3[nH]2)=N\Nc2ccccc2)cc1 returned MPTP inh 85.9, NadD block inactive, aDG glyco act inactive and Rh123 counter 69.7.
Screening COc1ccc(CCNS(=O)(=O)c2ccc(N3CCCC3=O)cc2)cc1 returned MPTP inh inactive, H9c2 TAG inh inactive, NadD block inactive and aDG glyco act inactive.
Screening CCCSc1nnc(NC(=O)Nc2ccc(C)cc2)s1 returned MPTP inh 59.9, H9c2 TAG inh inactive, NadD block inactive, aDG glyco act inactive and Rh123 counter 75.2.
Screening Clc1ccc(-c2nnc(Sc3nc4ccccc4o3)c3ccccc23)cc1 returned MPTP inh inactive, NadD block inactive and aDG glyco act inactive.
For CCN(CC)CCNc1ccc(CO)c2oc3cc(Cl)ccc3c(=O)c12 the results were MPTP inh inactive, H9c2 TAG inh inactive, NadD block inactive and aDG glyco act inactive.
`Cc1ccc(C(=O)NNc2ncnc3c2cnn3C)cc1` gave MPTP inh inactive, H9c2 TAG inh inactive, NadD block inactive and aDG glyco act inactive.
For Fc1cc(Br)ccc1NC(=S)Nc1ccccc1 the results were MPTP inh 92, NadD block inactive, aDG glyco act inactive and Rh123 counter 93.
NCCOc1ccc(C23CC4CC(CC(C4)C2)C3)cc1 was read as MPTP inh 76, H9c2 TAG inh inactive, NadD block inactive, aDG glyco act inactive and Rh123 counter inactive.
